A number with no mark means an inactive call. Active and inactive are the calls of the source.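 Rule for the calls, unless noted: active = compound raises GLP1 secretion from the human gut endocrine cells, with no numeric limit stated; inactive = the rest.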

The first experiment can be described thus: inhibition of endothelial tube formation, primary screen, imaging, VEGF stimulated, CD31 staining, tube area, NPC library (AID 1117340;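 active = compound that reduces growth-factor-driven endothelial tube area in a mixed cell culture, no cutoff stated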). As to conditions: VEGF-stimulated ADSC/ECFC co-culture, at 10 µM, stronger effect = higher value.
On to `O=C(O)C1(C(=O)O)CCC1.[NH2-].[NH2-].[Pt+2]`, for which the tube area decrease is 55.4% (active).

Regarding `N[C@@H](Cc1ccc(O)cc1)C(=O)O`, the tube area decrease was 1%.

Turning to `CCCC(=O)O[C@]1(C(=O)CO)CC[C@H]2[C@@H]3CCC4=CC(=O)CC[C@]4(C)[C@H]3[C@@H](O)C[C@@]21C`, the tube area decrease is 18.3%.

Consider `O=C(O)C(S)C(S)C(=O)O` (stereo not drawn), for which the tube area decrease was 14%.

As for `CC(C)=CCC[C@@](C)(O)[C@H]1CC=C(C)CC1`, the tube area decrease is 5%.

For the molecule `C[C@]12CC[C@@H]3c4ccc(O)cc4CC[C@H]3[C@@H]1CC[C@@H]2OC(=O)CCC1CCCC1`, the tube area decrease was 110% (active).

For `CC(=O)N(c1onc(C)c1C)S(=O)(=O)c1ccc(N)cc1`, the tube area decrease is -1%.

In the case of `C#C[C@]1(OC(C)=O)CC[C@H]2[C@@H]3CCC4=C/C(=N/O)CC[C@@H]4[C@H]3CC[C@@]21CC`, the tube area decrease was 99% (active).

Regarding `C[C@]12CCC(=O)C=C1CC[C@H]1[C@@H]3CC[C@](O)(C(=O)CO)[C@@]3(C)C[C@H](O)[C@@]12F`, the tube area decrease was 10.3%.

Consider `CCOc1cc(NC(C)=O)ccc1C(=O)OC`, for which the tube area decrease was 11.7%.

`CCCCC(=O)O[C@]1(C(=O)CO)CC[C@H]2[C@@H]3CCC4=CC(=O)CC[C@]4(C)[C@H]3[C@@H](O)C[C@@]21C`: the tube area decrease was -17.7%.

In the case of `C[C@@H]1CCC[C@H](C)N1`, the tube area decrease was 3.6%.

In the case of `CN(C)CCCO[C@@H]1[C@H]2OC(C)(C)O[C@H]2O[C@@H]1C(O)CO` (stereo partly drawn), the tube area decrease was -18.7%.

Turning to `CC(=O)Oc1ccc2c(c1)CC[C@@H]1[C@@H]2CC[C@]2(C)[C@@H](O)CC[C@@H]12`, the tube area decrease is -71.2%.

On to `CCOc1ccccc1C(N)=O`, for which the tube area decrease was -6.8%.

As to `N[C@H]1C(O)O[C@H](CO)[C@@H](O)[C@@H]1O` (stereo partly drawn), the tube area decrease was -12.1%.

Take `Cc1ccc2nc(N)[nH]c(=O)c2c1Sc1ccncc1`: the tube area decrease was 50.9% (active).

Consider `CN1C[C@@H]2C[C@H]1CN2c1cc2c(cc1F)c(=O)c(C(=O)O)cn2C1CC1`, for which the tube area decrease is -6.5%.

The next experiment in a line: GLP1 release stimulators, primary, NCI-H716, NPC library (AID 1117341). Note: reference of the scale not given here. As to conditions: NCI-H716 cells, at 10 µM, stronger effect = higher value.
Regarding `CCCn1cnc2c1c(=O)n(CCCCC(C)=O)c(=O)n2C`, the GLP1 secretion stimulation is -4.5%.

As for `O=C(O)C1(C(=O)O)CCC1.[NH2-].[NH2-].[Pt+2]`, the GLP1 secretion stimulation is 3%.

For `N[C@@H](Cc1ccc(O)cc1)C(=O)O`, the GLP1 secretion stimulation was 3%.

In the case of `C[S+](CC[C@H](N)C(=O)O)C[C@H]1O[C@@H](n2cnc3c(N)ncnc32)[C@H](O)[C@H]1O` (stereo partly drawn), the GLP1 secretion stimulation was -0.4%.

For the molecule `CCCC(=O)O[C@]1(C(=O)CO)CC[C@H]2[C@@H]3CCC4=CC(=O)CC[C@]4(C)[C@H]3[C@@H](O)C[C@@]21C`, the GLP1 secretion stimulation is 3.7%.

As to `O=C(O)C(S)C(S)C(=O)O` (stereo not drawn), the GLP1 secretion stimulation is 6.2%.

As to `CC(C)=CCC[C@@](C)(O)[C@H]1CC=C(C)CC1`, the GLP1 secretion stimulation is 2.7%.

For the molecule `C[C@]12CC[C@@H]3c4ccc(O)cc4CC[C@H]3[C@@H]1CC[C@@H]2OC(=O)CCC1CCCC1`, the GLP1 secretion stimulation is 3.6%.

For the molecule `CC(=O)N(c1onc(C)c1C)S(=O)(=O)c1ccc(N)cc1`, the GLP1 secretion stimulation is -0.8%.

`C=CC(C)(O)CCC=C(C)CCC=C(C)C` (stereo not drawn): the GLP1 secretion stimulation is 9.7%.

As to `C#C[C@]1(OC(C)=O)CC[C@H]2[C@@H]3CCC4=C/C(=N/O)CC[C@@H]4[C@H]3CC[C@@]21CC`, the GLP1 secretion stimulation is -2.6%.

Turning to `CCCCN1CCCC1C(=O)Nc1c(C)cc(C)cc1C` (stereo not drawn), the GLP1 secretion stimulation is -3.8%.

Regarding `C[C@]12CCC(=O)C=C1CC[C@H]1[C@@H]3CC[C@](O)(C(=O)CO)[C@@]3(C)C[C@H](O)[C@@]12F`, the GLP1 secretion stimulation was 0.3%.

Turning to `Cc1cc(-c2ccc(N=Nc3c(S(=O)(=O)O)cc4cc(S(=O)(=O)O)cc(N)c4c3O)c(C)c2)ccc1N=Nc1c(S(=O)(=O)O)cc2cc(S(=O)(=O)O)cc(N)c2c1O`, the GLP1 secretion stimulation was -8.7%.

As for `CCOc1cc(NC(C)=O)ccc1C(=O)OC`, the GLP1 secretion stimulation was 0.3%.

With `O=[N+]([O-])c1cccc(S(=O)(=O)NCCNS(=O)(=O)c2cccc([N+](=O)[O-])c2)c1`, the GLP1 secretion stimulation was 3.1%.

On to `CC(C)Cn1cnc2c1c(=O)n(C)c(=O)n2C`, for which the GLP1 secretion stimulation was 3.4%.

Consider `CCCCC(=O)O[C@]1(C(=O)CO)CC[C@H]2[C@@H]3CCC4=CC(=O)CC[C@]4(C)[C@H]3[C@@H](O)C[C@@]21C`, for which the GLP1 secretion stimulation was -1.5%.

Turning to `CCCCC[C@@H](O)CC[C@H]1[C@@H]2Cc3cccc(OCC(=O)O)c3C[C@@H]2C[C@@H]1O`, the GLP1 secretion stimulation was 8.8%.

Regarding `O=C(OCCO)c1ccccc1O`, the GLP1 secretion stimulation is -2.5%.

Regarding `C[C@@H]1CCC[C@H](C)N1`, the GLP1 secretion stimulation is 0.5%.

As to `Cc1cccc(C)c1NC(=O)CC12CCCN1CCC2`, the GLP1 secretion stimulation was 5%.

As for `CN(C)CCCO[C@@H]1[C@H]2OC(C)(C)O[C@H]2O[C@@H]1C(O)CO` (stereo partly drawn), the GLP1 secretion stimulation is 0.3%.

For `CCN(CC)C(=O)c1cccnc1`, the GLP1 secretion stimulation was 1.6%.

Regarding `CC(=O)Oc1ccc2c(c1)CC[C@@H]1[C@@H]2CC[C@]2(C)[C@@H](O)CC[C@@H]12`, the GLP1 secretion stimulation was 1.6%.

On to `CCOc1ccccc1C(N)=O`, for which the GLP1 secretion stimulation was 1.9%.

Take `CCCCCCCCCCCCCCCCCC[N+](C)(C)CCC[Si](OC)(OC)OC`: the GLP1 secretion stimulation was -3.1%.

`N[C@H]1C(O)O[C@H](CO)[C@@H](O)[C@@H]1O` (stereo partly drawn): the GLP1 secretion stimulation is -0.8%.

In the case of `CC(CC=O)CCCC(C)(C)O` (stereo not drawn), the GLP1 secretion stimulation was 3.1%.

On to `C/C(=N\O)[C@@H](C)NCC(C)(C)CN[C@H](C)/C(C)=N/O`, for which the GLP1 secretion stimulation is -8.7%.

In the case of `Cc1ccc2nc(N)[nH]c(=O)c2c1Sc1ccncc1`, the GLP1 secretion stimulation was 1.3%.

With `CCOC(=O)[C@H](CCc1ccccc1)N[C@@H](C)C(=O)N1C(=O)N(C)C[C@H]1C(=O)O`, the GLP1 secretion stimulation is 2%.

On to `CN1C[C@@H]2C[C@H]1CN2c1cc2c(cc1F)c(=O)c(C(=O)O)cn2C1CC1`, for which the GLP1 secretion stimulation is -0.3%.

As for `CO[C@H]1O[C@@H]2O[C@@]3(C)CC[C@H]4[C@H](C)CC[C@@H]([C@@H]1C)[C@@]24OO3`, the GLP1 secretion stimulation was 2%.

Regarding `C[C@H](O)CN(C)C`, the GLP1 secretion stimulation is -2.5%.

The record behind these values is PubChem BioAssay.
